According to PubChem BioAssay (NCATS):
Results filed as inconclusive are left out. The source made the active and inactive calls. Unless noted, the call rests on the fitted dose curve; in most records, active means well fitted curve in the direction sought with a large enough effect; inconclusive means small, poorly fitted or top-dose-only effect, or another doubt; inactive means no such curve, though single readings can be large; an effect the other way counts as inactive or inconclusive.

Experiments:
[1] = biological target: Lysosomal acid glucosylceramidase (Homo sapiens) (UniProt P04062); test: Glucocerebrosidase-p2 (AID 348; in the data active means potency below about 10 µM; further: potency means the concentration at half of the fitted maximal effect); details: purified GBA, blue fluorogenic substrate, 40 min
Procedure, shortened: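 Normal human glucocerebrosidase (0.2 nM) with blue fluorogenic substrate (80 uM final) in citrate/phosphate pH 5.9 with 10mM sodium taurocholate, 0.01% tween-20; 40 min RT, NaOH/glycine stop; fluorescence Ex 365/Em 440; AC50 from a titration from 0.6 nM upwards.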

[2] = AP1 Signaling Pathway (AID 357; active means well fitted curve in either direction with a large enough effect, not every such curve was filed as active;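 further: ME-180 reporter cells stimulated with EGF at its EC50 level; on the % scale 0 is the no-effect control and ±100 the full control effect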); details: ME-180 AP-1-bla reporter, EGF-induced, beta-lactamase ratio, 5 h; at 7.69 µM (top of the series) unless noted
Procedure, shortened: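 A ratiometric CCF4 readout (405 nm excitation; 460 and 530 nm emission) quantified AP-1-driven beta-lactamase in ME-180 cells after 5 h with compound and EC50 EGF; AC50 values were derived for activators and inhibitors.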

[3] = biological target: Cytochrome P450 1A2 (Homo sapiens) (UniProt P05177); test: p450-cyp1a2 (AID 410; calls by dose curve;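 further: -100% = full effect of reference inhibitor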)
Procedure, shortened: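 Luminescent demethylation readout: Luciferin-ME (100uM, equal to Km) turned over by 20nM CYP1A2 for 60 min at room temperature after NADPH regeneration addition, following 10 min compound preincubation. Normalization used 57 uM furafylline as full inhibition.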

[4] = Cell Viability - BJ (AID 421; calls by dose curve;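 further: potency means the concentration at half of the fitted maximal effect; cells exposed to compound for 40 hours at 37 °C before readout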); details: BJ fibroblast viability, qHTS
Procedure, shortened: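 Normal human BJ foreskin fibroblasts, 1500/well in complete medium, treated 40 hr at 37 °C. Cellular ATP by CellTiter-Glo luminescence; normalized to DMSO and 100 uM tamoxifen, AC50 from Hill fit.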

[5] = Cell Viability - Jurkat (AID 426;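 active means dose-dependent loss of cell ATP signal giving a full or clear fitted curve, ranked by lower potency value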; further: potency means the concentration at half of the fitted maximal effect); details: qHTS
Procedure, shortened: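 Cytotoxicity taken as drop in cellular ATP (CellTiter-Glo luminescence, 20 min room temperature) after 40 hr, 37C treatment of 5000 Jurkat Clone E6-1 cells per well; concentration-response fitted with Hill equation for AC50.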

[6] = Cell Viability - Hek293 (AID 427;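 active means compounds whose dose-response curve shows a full or clear partial loss of cell viability, called from curve shape rather than a numeric limit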;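 further: potency means the concentration at half of the fitted maximal effect; cells exposed to compound for 40 hours at 37 °C before reading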); details: qHTS
Procedure, shortened: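 HEK293 cells in complete medium were exposed to compound for 40 hr at 37 °C, then cellular ATP was read by CellTiter-Glo luminescence. Data were normalized to DMSO (basal) and 100 uM tamoxifen (100% inhibition), and AC50 came from Hill fits.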

[7] = Cell Viability - HepG2 (AID 433; calls by dose curve;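 further: potency means the concentration at half of the fitted maximal effect; potency for ATP loss meaning cytotoxicity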); details: qHTS
Procedure, shortened: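 Cytotoxicity is scored as loss of intracellular ATP in HepG2 cells exposed to compounds for 40 h. Concentration-response curves, normalized to DMSO and 100 uM tamoxifen, give AC50 values.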

[8] = Cell Viability - MRC5 (AID 434; calls by dose curve;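 further: potency means the concentration at half of the fitted maximal effect; potency reflects cytotoxicity seen as loss of intracellular ATP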); details: MRC5 lung fibroblast viability, qHTS
Procedure, shortened: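 ATP luminescence read-out (CellTiter-Glo, 20 min RT) after 40 hr, 37 °C compound exposure of 1500 MRC5 cells/well. Data normalized to DMSO (basal) and 100 uM tamoxifen (100% inhibition); AC50 from standard Hill equation.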

[9] = Cell Viability - SK-N-SH (AID 435; calls by dose curve; further: potency means the concentration at half of the fitted maximal effect); details: SK-N-SH neuroblastoma cell viability qHTS
Procedure, shortened: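 Cells seeded at 1500 per well and incubated 5 hr at 37 °C. Compound added, then 40 hr at 37 °C. CellTiter-Glo added, 20 min at room temperature, luminescence read.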

[10] = NFAT Signaling Pathway (AID 444; active means well fitted curve in either direction with a large enough effect, not every such curve was filed as active;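 further: carbachol stimulus at about its EC50 of 1 µM final; on the % scale 0 is the no-effect control and ±100 the full control effect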); details: Jurkat NFAT-bla M1, carbachol, beta-lactamase ratio, 5 h; at 7.69 µM (top of the series) unless noted
Procedure, shortened: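 Jurkat cells with NFAT-driven β-lactamase reporter and co-expressed M1 receptor, stimulated with carbachol (final 1 uM, ~EC50), compound titration, 5 h at 37 °C. CCF4 loaded 1 h at RT; 460/530 nm ratio gave %activity and AC50.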

[11] = Stat Signaling Pathway (AID 446; active means well fitted curve in either direction with a large enough effect, not every such curve was filed as active;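 further: ME-180 cervical cancer cells given 40 pM IL-6 alongside compound; SIE-controlled beta-lactamase reporter measured as 460/530 nm FRET emission ratio; on the % scale 0 is the no-effect control and ±100 the full control effect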); details: ME-180 (cervical carcinoma) SIE beta-lactamase reporter, IL-6 stimulated, 5 h; at 7.69 µM (top of the series) unless noted
Procedure, shortened: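 Normalization used AC90 stimulation (300 pM IL-6) and AC90 inhibition (125 nM pan-JAK inhibitor at 40 pM IL-6). The underlying signal is SIE-driven beta-lactamase in ME-180 cells after 5 h IL-6 exposure with compound.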

[12] = biological target: Glucocorticoid receptor (Homo sapiens) (UniProt P04150); test: GR-GFP Redistribution (AID 450;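 active means compounds whose dose series gives a full or clear partial fitted curve of increased nuclear translocation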; further: potency means the concentration at half of the fitted maximal effect); details: U2OS GR-GFP nuclear translocation, laser cytometry, 2 h
[13] = biological target: Glucocorticoid receptor (Homo sapiens) (UniProt P04150); test: GR-EFC Redistribution (AID 451; calls by dose curve; further: potency means the concentration at half of the fitted maximal effect); details: CHO-K1 GR-EFC translocation, beta-gal luminescence, 2 h
Procedure, shortened: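 CHO-K1 cells expressing nuclear EA and GR-ED fragments of b-gal; compounds titrated up to 46 uM final, 2 h at 37 C. GR nuclear translocation read as complemented b-gal luminescence after 1 h RT detection.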

[14] = biological target: Mitogen-activated protein kinase 10 (Mus musculus) (UniProt Q61831); test: JNK3 AlphaScreen Assay (AID 530; active means well fitted curve in either direction with a large enough effect, not every such curve was filed as active;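 further: kinase came from lysate of stimulated human HepG2 cells; signal reports phosphorylation of biotinylated GST-cJun 1-79 at Ser73 with 10 µM ATP; on the % scale 0 is the no-effect control and ±100 the full control effect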)
Procedure, shortened: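 Activity was read by AlphaScreen after JNK3-containing HepG2 lysate (cytokine pre-activated) phosphorylated biotinylated GST-cJun with 10 uM ATP at room temperature. Phospho-Ser73 cJun antibody with Protein-A acceptor beads provided detection.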

[15] = Cell Viability - N2a (AID 540); details: N2a mouse neuroblastoma cell viability; activity change, negative = cytotoxicity: at 92.2 µM (top of the series);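 further: plate controls were DMSO alone for no effect and tamoxifen control for full effect; nearly all actives have a fitted effect of over 45% in size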
Procedure, shortened: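 CellTiter-Glo ATP luminescence, read 20 min after reagent at room temperature, reported viability following 40 h compound treatment at 37 °C. N2a mouse neuroblastoma cells seeded 1500/well; Hill equation gave AC50.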

[16] = Cell Viability - NIH 3T3 (AID 541); details: NIH 3T3 cell viability, qHTS; activity change, negative = cytotoxicity: at 92.2 µM (top of the series);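 further: plate controls were DMSO alone for no effect and tamoxifen positive control for full effect; nearly all actives have a fitted effect of over 25% in size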
Procedure, shortened: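 Intracellular ATP (CellTiter-Glo luminescence, 20 min at room temperature) measured after 40 hr compound exposure at 37 °C of 1000 NIH 3T3 mouse fibroblasts/well in complete medium; AC50 derived by Hill-equation modelling of qHTS concentration-response curves.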

[17] = Cell Viability - HUV-EC-C (AID 542); further: on the % scale 0 is the no-effect control and ±100 the full control effect; nearly all actives have a fitted effect of over 35% in size
Procedure, shortened: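 CellTiter-Glo luminescence measured ATP loss in HUV-EC-C cells (1000/well) after 40 hr compound exposure at 37 °C, in complete culture medium. Concentration-response data were Hill-fitted to give AC50.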

[18] = Cell Viability - H-4-II-E (AID 543); further: on the % scale 0 is the no-effect control and ±100 the full control effect; nearly all actives have a fitted effect of over 35% in size
Procedure, shortened: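 CellTiter-Glo luminescence (intracellular ATP) measured after 40 h compound exposure at 37 °C in H-4-II-E rat hepatoma cells seeded at 1500/well. Values are AC50s fitted with the standard Hill equation.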

[19] = Cell Viability - SH-SY5Y (AID 544); details: SH-SY5Y neuroblastoma cell viability; viability change, negative = cytotoxic: at 92.2 µM (top of the series); further: nearly all actives have a fitted effect of over 55% in size
Procedure, shortened: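 Cytotoxicity measured via ATP-dependent luciferase luminescence (CellTiter-Glo) following 40 h, 37 °C exposure of 1500 SH-SY5Y cells per well. Concentration-response data were fitted with the standard Hill equation to give AC50.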

[20] = Cell Viability - Mesenchymal (AID 546); details: mesenchymal cells viability, qHTS; activity change, negative = cytotoxicity: at 91.7 µM (top of the series);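 further: cells exposed to compound for 40 hours before reading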
Procedure, shortened: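 Human renal mesenchymal cells (glomerulus-derived), 1000 cells/well, 5 hr 37 °C pre-incubation; compound 40 hr, 37 °C; CellTiter-Glo, 20 min RT; luminescence; AC50 via Hill equation.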

[21] = biological target: 3',5'-cyclic-AMP phosphodiesterase 4B (Homo sapiens) (UniProt Q07343); test: qHTS Assay for Inhibitors of PDE-IV (AID 607; active means well fitted activation curve with a large enough effect in the main read-out, with a control signal flat, not every such curve was filed as active; further: % of control where 0% means no effect)
Procedure, shortened: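 HEK293 ACTOne cells with CNG channel (1000/well), endogenous PDE4; membrane potential dye, compounds up to 22.9 uM final. Fluorescence Ex 535/Em 590; RO 20-1724 (100 uM final) as reference.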

[22] = Cellular Toxicity (caspase-3) HepG2 (AID 654);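 further: cells exposed to compound for 16 hours before reading; 0% = DMSO alone and 100% = caspase signal from 100 µM tamoxifen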
Procedure, shortened: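 Caspase 3/7 activation is measured as a luminescence increase (aminoluciferin substrate) after 16 h compound exposure of human hepatocarcinoma HepG2 cells. AC50 values are Hill fits, scaled between DMSO baseline and 100 uM tamoxifen stimulation.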

[23] = Cellular Toxicity (caspase-3) Jurkat (AID 655); details: Jurkat caspase-3 activation, luminescence; caspase-3 activation: at 92.2 µM (top of the series), DMSO = 0%, tamoxifen = 100%;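 further: cells exposed to compound for 16 h at 37 °C before reading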
Procedure, shortened: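 Caspase 3/7 activation is scored as increased luminescence in Jurkat cells cultured with compound for 16 hours in complete medium. AC50 values come from Hill fits of qHTS concentration-response data normalized to DMSO and 100 uM tamoxifen controls.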

[24] = Cellular Toxicity (caspase-3) SHSY5Y (AID 657)
Procedure, shortened: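 Cells plated and incubated 5 h at 37 °C, dosed over a concentration range, incubated 16 h, then given Caspase-Glo 3/7 reagent for 1 h at room temperature before luminescence reading. Staurosporine (10 uM) defined full stimulation.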

[25] = Cellular Toxicity (caspase-3) BJ (AID 658); details: Potency: caspase-3 activation;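 further: 0% = DMSO basal and 100% = 10 µM staurosporine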
Procedure, shortened: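 qHTS, BJ fibroblasts, 1000 cells/well; 5 hr preincubation, 16 hr compound, 37 °C; Caspase-Glo 3/7 reagent, 1 hr RT; luminescence. DMSO = 0%, 10 uM staurosporine = 100%. Hill-equation AC50.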

[26] = Cellular Toxicity (caspase-3) MRC-5 (AID 659);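 further: 0% = DMSO basal and 100% = 10 µM staurosporine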
Procedure, shortened: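 MRC-5 fibroblasts, 1500/well; 16 h cpd, 37 °C; Caspase-Glo 3/7, 1 h RT; lumi read. Norm: DMSO = 0%, 10 uM staurosporine = 100%. Hill-fit AC50 from qHTS conc-response.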

[27] = Cellular Toxicity (caspase-3) Mesangial (AID 660);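 further: combined caspase 3 and 7 activity read by Caspase-Glo luminescence; cells exposed to compound for 16 h before the caspase read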
Procedure, shortened: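 Caspase 3/7 activation measured by Caspase-Glo 3/7 luminescence (20 min, room temperature) following 16 h exposure of mesangial cells (1000/well); AC50 from Hill-equation fit, normalized to DMSO and 100 uM tamoxifen.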

[28] = Cellular Toxicity (caspase-3) SK-N-SH (AID 661);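 further: 0% = DMSO basal and 100% = 10 µM staurosporine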
Procedure, shortened: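 Caspase 3/7 activation was read by luminogenic substrate cleavage after 16 hour treatment of SK-N-SH cells. Signal was scaled between DMSO and 10 uM staurosporine, and concentration-response data were fitted with the Hill equation for AC50.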

[29] = Cellular Toxicity (caspase-3) H-4-II-E (AID 663); details: Potency: caspase-3 activation;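 further: cells exposed to compound for 16 hr before readout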
Procedure, shortened: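 H-4-II-E rat hepatoma, 1500 cells/well, 5 hr settle at 37 °C; compound 16 hr, 37 °C, complete medium; Caspase-Glo 3/7, 20 min RT; luminescence. DMSO = 0%, 100 uM tamoxifen = 100%; Hill-equation AC50.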

[30] = Cellular Toxicity (caspase-3) Hek293 (AID 664); details: HEK293 caspase-3 activation, DMSO = 0%, 100 µM tamoxifen = 100%; at 92.2 µM (top of the series);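 further: cells exposed to compound for 16 h at 37 °C before readout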
Procedure, shortened: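 Concentration-response qHTS: caspase 3/7 activation measured by luminescent aminoluciferin substrate cleavage after 16 h compound exposure of Hek 293 cells. AC50 from Hill equation, with DMSO as basal and 100 uM tamoxifen as 100%.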

[31] = Cellular Toxicity (caspase-3) N2a (AID 665);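 further: compound exposure lasted 16 h at 37 °C before readout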
Procedure, shortened: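 Caspase-3/7 activation measured as luminescence from Caspase-Glo reagent (1 h, room temperature) after 16 h compound exposure of mouse N2a cells. AC50 values from Hill-equation concentration-response, scaled between DMSO and 10 uM staurosporine.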

[32] = Cellular Toxicity (caspase-3) Renal Proximal Tubule (AID 667); details: Potency: caspase-3 activation;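 further: cells exposed to compound for 16 hours at 37 °C before detection; 0% = DMSO basal and 100% = 10 µM staurosporine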
Procedure, shortened: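 In qHTS format, rat primary proximal tubule cells seeded at 1000 per well are exposed to compounds for 16 hours at 37 °C. An increase in Caspase-Glo 3/7 luminescence indicates caspase activation.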

[33] = biological target: Cytochrome P450 3A4 (Homo sapiens) (UniProt P08684); test: qHTS Assay for Inhibitors and Substrates of Cytochrome P450 3A4 (AID 884); further: on the % scale 0 is the no-effect control and ±100 the full control effect; nearly all actives have a fitted effect of over 50% in size
Procedure, shortened: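 Luminescent readout of luciferin produced by CYP3A4 (20 nM) dealkylation of Luciferin-PPXE, 25 uM (its KM). NADPH-driven reaction ran 60 min at RT after 10 min compound preincubation; data scaled to 57 uM ketoconazole as 100% inhibition.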

[34] = MultiTox-Fluor Cytotoxicity Assay - LYMP1-001 - Dead Cells (AID 946);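 further: 0% = DMSO and 100% = tetraoctylammonium bromide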
Procedure, shortened: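 LYMP1-001 lymphoblastoid cells (2500/well) treated 16 h at 37 C. Dead-cell protease cleavage of bis-AAF-R110 read at Ex/Em 485/520. Normalized to DMSO and 15 uM tetraoctylammonium bromide; AC50 from Hill fits.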

[35] = MultiTox-Fluor Cytotoxicity Assay - LYMP1-001 - Live Cells (AID 947);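 further: 0% = DMSO only and full inhibition = tetraoctylammonium bromide control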
[36] = Cell Viability - LYMP1-002 - Assay at 16 hr (AID 948);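 further: 0% = DMSO alone and full effect = 92 µM tetraoctylammonium bromide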
Procedure, shortened: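 Acute cytotoxicity is scored as a concentration-dependent fall in intracellular ATP in a human lymphoblastoid line (LYMP1-002) after 16 hr compound exposure at 37 C, measured by luciferase luminescence.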

Chain of Glucocorticoid receptor (Homo sapiens) (P04150 whole entry, looked up, the tested form may be a part): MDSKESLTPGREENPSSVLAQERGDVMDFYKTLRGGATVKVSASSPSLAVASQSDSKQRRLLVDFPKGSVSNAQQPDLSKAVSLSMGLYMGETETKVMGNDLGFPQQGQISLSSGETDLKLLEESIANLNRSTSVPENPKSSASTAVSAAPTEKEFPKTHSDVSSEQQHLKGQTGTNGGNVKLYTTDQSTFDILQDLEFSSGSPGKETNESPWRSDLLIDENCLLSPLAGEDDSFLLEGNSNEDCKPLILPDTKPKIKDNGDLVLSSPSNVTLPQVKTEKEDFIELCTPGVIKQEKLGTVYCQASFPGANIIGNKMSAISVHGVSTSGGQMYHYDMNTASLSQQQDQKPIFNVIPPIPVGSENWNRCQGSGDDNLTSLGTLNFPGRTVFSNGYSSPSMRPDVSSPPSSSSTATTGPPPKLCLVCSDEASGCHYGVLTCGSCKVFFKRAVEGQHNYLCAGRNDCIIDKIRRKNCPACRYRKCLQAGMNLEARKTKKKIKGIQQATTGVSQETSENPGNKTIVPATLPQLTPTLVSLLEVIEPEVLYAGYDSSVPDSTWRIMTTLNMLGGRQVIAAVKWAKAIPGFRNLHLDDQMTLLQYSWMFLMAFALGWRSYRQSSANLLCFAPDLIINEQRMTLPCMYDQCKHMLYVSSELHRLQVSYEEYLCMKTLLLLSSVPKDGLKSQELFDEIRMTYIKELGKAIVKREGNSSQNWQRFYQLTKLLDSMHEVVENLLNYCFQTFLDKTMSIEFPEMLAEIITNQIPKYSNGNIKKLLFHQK
Chain of Cytochrome P450 3A4 (Homo sapiens) (P08684 whole entry, looked up): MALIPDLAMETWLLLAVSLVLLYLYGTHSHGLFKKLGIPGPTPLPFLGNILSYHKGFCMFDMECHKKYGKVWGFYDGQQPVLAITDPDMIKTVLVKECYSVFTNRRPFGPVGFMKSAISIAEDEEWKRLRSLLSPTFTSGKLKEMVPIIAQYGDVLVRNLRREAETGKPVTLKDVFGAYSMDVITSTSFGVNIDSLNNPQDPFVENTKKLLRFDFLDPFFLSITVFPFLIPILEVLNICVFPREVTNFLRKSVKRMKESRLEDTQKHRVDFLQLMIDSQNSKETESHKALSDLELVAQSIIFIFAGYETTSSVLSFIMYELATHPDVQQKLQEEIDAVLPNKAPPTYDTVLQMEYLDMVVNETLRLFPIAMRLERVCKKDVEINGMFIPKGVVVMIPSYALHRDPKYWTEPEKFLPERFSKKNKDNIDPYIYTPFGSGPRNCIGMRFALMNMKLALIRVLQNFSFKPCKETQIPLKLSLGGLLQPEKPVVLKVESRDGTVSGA
Chain of 3',5'-cyclic-AMP phosphodiesterase 4B (Homo sapiens) (Q07343 whole entry, looked up): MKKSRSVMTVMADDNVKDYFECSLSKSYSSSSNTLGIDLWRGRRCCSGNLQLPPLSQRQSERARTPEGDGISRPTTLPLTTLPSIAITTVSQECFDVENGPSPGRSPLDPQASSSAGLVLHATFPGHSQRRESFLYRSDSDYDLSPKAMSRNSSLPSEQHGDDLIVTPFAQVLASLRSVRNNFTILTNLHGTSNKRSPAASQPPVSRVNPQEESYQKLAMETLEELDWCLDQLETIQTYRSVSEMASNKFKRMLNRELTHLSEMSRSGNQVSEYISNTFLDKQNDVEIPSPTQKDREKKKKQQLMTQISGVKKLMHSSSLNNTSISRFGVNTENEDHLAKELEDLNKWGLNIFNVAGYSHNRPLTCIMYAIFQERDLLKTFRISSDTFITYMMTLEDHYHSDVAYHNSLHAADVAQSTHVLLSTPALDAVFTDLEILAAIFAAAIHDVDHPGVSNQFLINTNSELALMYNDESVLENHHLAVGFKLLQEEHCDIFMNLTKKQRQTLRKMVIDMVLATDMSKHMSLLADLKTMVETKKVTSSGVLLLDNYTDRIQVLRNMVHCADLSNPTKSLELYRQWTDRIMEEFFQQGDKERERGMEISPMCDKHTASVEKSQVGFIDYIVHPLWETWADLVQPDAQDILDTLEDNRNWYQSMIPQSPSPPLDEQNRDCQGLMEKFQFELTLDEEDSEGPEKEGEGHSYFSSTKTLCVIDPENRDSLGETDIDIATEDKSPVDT
Chain of Cytochrome P450 1A2 (Homo sapiens) (P05177 whole entry, looked up): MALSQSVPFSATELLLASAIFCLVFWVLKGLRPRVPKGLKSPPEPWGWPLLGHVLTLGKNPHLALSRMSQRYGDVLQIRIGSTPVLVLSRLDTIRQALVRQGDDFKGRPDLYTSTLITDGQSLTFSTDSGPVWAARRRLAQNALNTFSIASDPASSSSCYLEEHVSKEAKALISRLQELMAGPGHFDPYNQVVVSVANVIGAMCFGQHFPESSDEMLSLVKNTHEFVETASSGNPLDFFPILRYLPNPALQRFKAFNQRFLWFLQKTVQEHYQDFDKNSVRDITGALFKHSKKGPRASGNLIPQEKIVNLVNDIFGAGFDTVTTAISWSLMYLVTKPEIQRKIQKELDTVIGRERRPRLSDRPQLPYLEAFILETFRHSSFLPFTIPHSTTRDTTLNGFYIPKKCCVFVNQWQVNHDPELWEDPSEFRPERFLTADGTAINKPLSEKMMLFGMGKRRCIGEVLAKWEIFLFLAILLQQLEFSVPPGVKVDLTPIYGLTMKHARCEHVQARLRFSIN
Chain of Lysosomal acid glucosylceramidase (Homo sapiens) (P04062 whole entry, looked up): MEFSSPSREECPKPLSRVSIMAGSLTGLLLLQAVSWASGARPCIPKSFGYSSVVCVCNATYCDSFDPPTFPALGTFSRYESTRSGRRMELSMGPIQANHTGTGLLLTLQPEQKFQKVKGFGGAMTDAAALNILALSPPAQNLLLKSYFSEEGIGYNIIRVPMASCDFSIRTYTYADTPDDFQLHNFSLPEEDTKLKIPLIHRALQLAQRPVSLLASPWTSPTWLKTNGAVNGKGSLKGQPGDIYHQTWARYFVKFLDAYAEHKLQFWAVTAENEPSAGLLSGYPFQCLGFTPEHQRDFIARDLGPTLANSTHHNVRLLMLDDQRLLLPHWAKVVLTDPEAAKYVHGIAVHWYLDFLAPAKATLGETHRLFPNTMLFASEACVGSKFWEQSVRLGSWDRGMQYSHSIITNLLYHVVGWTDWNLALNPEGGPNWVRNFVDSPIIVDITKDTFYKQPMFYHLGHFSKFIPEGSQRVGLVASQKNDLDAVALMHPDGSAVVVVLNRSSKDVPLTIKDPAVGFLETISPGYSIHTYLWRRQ

O=C(O)c1cc(N=Nc2ccc([N+](=O)[O-])cc2)ccc1O
inactive: Potency [1] > 11.4 µM | activity change, negative = inhibition [2] -28% | activity change, negative = inhibition [3] -15.3% [at 2.29 µM] | Potency [4] > 92 µM | Potency [5] > 92 µM | Potency [6] > 92 µM | Potency [7] > 92 µM | Potency [8] > 92 µM | Potency [9] > 92 µM | activity change, negative = inhibition [10] 28.6% | activity, negative = inhibition [11] -2.69% | Potency [12] > 46 µM | Potency [13] > 9.22 µM | Potency [14] | activity change, negative = cytotoxicity [15] -5.65% | activity change, negative = cytotoxicity [16] -24.1% | Potency [17] | Potency [18] | Potency [19] | Potency [20] | Potency [21] | Potency [22] | Potency [23] | Potency [24] | Potency [25] | outcome [26] | outcome [27] | outcome [28] | Potency [29] | caspase-3 activation [30] -10.9% | outcome [31] | Potency [32] | Potency [33] | Potency [34] | Potency [35] | Potency [36]
